# Compound activity (PubChem)
# Myeloid diff 2 – induction of myeloid progenitor differentiation, primary screen, cell-based, flow cytometry, MLPCN library; ER-HoxA9 myeloid progenitors, lysozyme-GFP differentiation; calls only at 10 µM; actives 1% (n = 360,000); AID 624256, 2012;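 active = normalized GFP-positive differentiation at or above the plate's own cutoff, the solvent-only control mean plus 3 SD; inconclusive = no clear call, values can overlap the other calls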;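 also: cells exposed to compound for four days before flow analysis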
# NR3A LBD binder – binders of NR3A ligand-binding domain, primary screen, biophysical, differential scanning fluorimetry, uHTS; NR3A LBD differential scanning fluorimetry, Tm shift; 0% = protein alone, 100% = glycine-bound protein; Tm shift relative to glycine control, % at 25 µM; actives 2.5% (n = 340,000);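 active = melting temperature shift of at least 10% of the positive control shift, at one fixed dose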
# FAS-TE inh – FAS thioesterase domain inhibitors, primary screen, biochemical, fluorescence intensity, uHTS. recombinant FAS-TE, OMFH fluorogenic substrate, fluorescence endpoint. actives 0.67% (n = 360,000). inhibition, % at 15 µM. Fatty acid synthase (Homo sapiens), P49327. AID 602261, 2012;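 active = compounds whose normalised, plate-corrected inhibition of enzyme fluorescence in the single-dose primary screen is 50% or more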;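 also: 0% = DMSO with enzyme and 100% = substrate without enzyme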
# rCAG binder – binders of r(CAG) RNA repeats, primary screen, biochemical, fluorescence. actives 1.3% (n = 370,000). inhibition, % at 3 µM. r(CAG) RNA repeat, TO-PRO-1 dye displacement fluorescence. AID 651821, 2012;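 active = inhibition above the plate cutoff, the mean of all test compounds on that plate plus 3 SD, cut at about 35% in these data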;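 also: 0% = DMSO alone and 100% = 100 µM mitoxantrone as full dye displacement; higher means more dye released from RNA so lower well fluorescence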
# MPTP block – mitochondrial permeability transition pore inhibitors, primary screen, biochemical, isolated mouse mitochondria, absorbance; Ca2+ swelling absorbance, 30 min; inhibition, % at 10 µM; actives 1.4% (n = 360,000); AID 602449, 2012;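 active = inhibition of 50% or more, scaled per plate between neutral and stimulator controls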;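 also: 0% = DMSO wells given calcium and 100% = 1 mM EGTA wells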
# Starred values were filed as active, the others as inactive; i = inactive; ? = inconclusive; / = no result given. In the library only some 5.7% were active in any assay of this set; here they are far more common.
SMILES,Myeloid diff 2,NR3A LBD binder,FAS-TE inh,rCAG binder,MPTP block
COc1ccc(-c2nnc(SCC(=O)NN=Cc3c(O)ccc4ccccc34)n2-c2ccc(OC)cc2)cc1,/,/,/,19,/
CCc1nc2ccc(C(=O)Nc3cc(-c4ccccc4)ccc3OC)cn2c1N(C)Cc1ccc(OC)cc1,i,/,11,7,3
CC(=O)N(C)/C=C1\Sc2ccccc2C1=O,i,14*,-6,4,1
Cc1cc(C)cc(N2C(=O)CC(c3ccccc3)CC2=O)c1,i,17*,-9,0,0
COc1cccc(-c2nc(-c3ccc(NC(=O)c4cccs4)cc3)no2)c1,i,15*,18,1,3
Cc1ccc(NC(=O)Cn2cc(C=O)c3ccccc32)cc1,i,4,3,7,15
